Inconclusive results are not listed. Activity calls are given as the source filed them. Calls follow the shape of the dose curve; as a rule, active = well fitted curve in the direction sought with a large enough effect; inconclusive = small, poorly fitted or top-dose-only effect, or another doubt; inactive = no such curve, though single readings can be large; an effect the other way counts as inactive or inconclusive.

For 13 compounds, Potency and outcome results are on record in PubChem BioAssay (NCATS).

Assay [1] concerns the target Cytochrome P450 2C9 (Homo sapiens) (UniProt P11712). Briefly: qHTS Assay for Inhibitors and Substrates of Cytochrome P450 2C9 (AID 883). Also: nearly all actives have a fitted effect of over 60% in size. Also: potency is read from the fitted curve at half-maximal effect. The method, boiled down:
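Human CYP2C9 (10nM) hydroxylated Luciferin-H (100uM, at its KM) to luciferin in 25mM KPO4. Compound was preincubated 10 min at 37C, then NADPH regeneration started a 60 min reaction at 37C. Luminescence was read after detection reagent, normalized to 57uM sulphaphenazole.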

Assay [2] concerns the target ATP-dependent 6-phosphofructokinase (Trypanosoma brucei brucei) (UniProt O15648). In words: qHTS Assay to Find Inhibitors of T. brucei phosphofructokinase: hit validation (AID 492961).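 Also: luminescence reports ADP formed as PFK phosphorylates fructose-6-phosphate with ATP.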 A digest of the protocol: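 PFK 1.25 nM, F6P 0.5 mM, ATP 0.1 mM, MgCl2 5 mM, 0.1 M TEA pH 8.0, Tween20 0.01%, BSA 0.1%; 45 min RT. ADP-Glo two-step detection, luminescence. qHTS titration; curve fitting with curve-class categorization.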
For orientation: qHTS replaces the single test concentration by a dilution series.

Assay [3] relates to 7G8. Briefly: qHTS profiling for inhibitors of Plasmodium falciparum proliferation (AID 504749). Also: nearly all actives have a fitted effect of over 60% in size. Also: potency is read from the fitted curve at half-maximal effect. As to conditions: P. falciparum in erythrocytes, SYBR Green DNA, 72 h; series mostly up to 12.8 µM. A digest of the protocol:
(§1)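 Quantitative HTS: compounds pinned into medium, infected erythrocytes added (0.3% parasitemia, 2.5% hematocrit), 72 h culture at 37 C under 5% CO2. Saponin/Triton lysis with SYBR Green I, overnight RT, then fluorescence read.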

Assay [4] deals with CP211. Described as above. As to conditions: P. falciparum in erythrocytes, SYBR Green DNA, 72 h; series mostly up to 12.8 µM. The method, boiled down:
as §1

The test system of assay [5] is CP215. The assay is described as above. The note with it: P. falciparum in erythrocytes, SYBR Green DNA, 72 h; series mostly up to 12.8 µM. A digest of the protocol:
as §1

The test system of assay [6] is CP266. The assay is described as above. The note with it: P. falciparum in erythrocytes, SYBR Green DNA, 72 h; series mostly up to 12.8 µM. The method, boiled down:
as §1

Assay [7] relates to CP297. Described as above. As to conditions: P. falciparum in erythrocytes, SYBR Green DNA, 72 h; series mostly up to 12.8 µM. The method, boiled down: as §1
Assay [8] has as its system CP315. Described as above. As to conditions: P. falciparum in erythrocytes, SYBR Green DNA, 72 h; series mostly up to 12.8 µM. A digest of the protocol:
as §1

The test system of assay [9] is W2. The assay is described as above. As to conditions: P. falciparum in erythrocytes, SYBR Green DNA, 72 h; series mostly up to 12.8 µM. The method, boiled down:
as §1

For assay [10], the system named is CP260. The description is as above. As to conditions: P. falciparum in erythrocytes, SYBR Green DNA, 72 h; series mostly up to 12.8 µM. The method, boiled down: as §1
Assay [11] relates to CP269. The description is as above. As to conditions: P. falciparum in erythrocytes, SYBR Green DNA, 72 h; series mostly up to 12.8 µM. A digest of the protocol: as §1
For assay [12], the system named is CP335. The assay is described as above. As to conditions: P. falciparum in erythrocytes, SYBR Green DNA, 72 h; series mostly up to 12.8 µM. A digest of the protocol: as §1
The test system of assay [13] is GB4. Described as above. As to conditions: P. falciparum in erythrocytes, SYBR Green DNA, 72 h; series mostly up to 12.8 µM. A digest of the protocol:
as §1

The test system of assay [14] is PC26. Described as above. The note with it: P. falciparum in erythrocytes, SYBR Green DNA, 72 h; series mostly up to 12.8 µM. A digest of the protocol: as §1
The target in assay [15] is Cytochrome P450 3A4 (Homo sapiens) (UniProt P08684). Briefly: qHTS Assay for Inhibitors and Substrates of Cytochrome P450 3A4 (AID 884). Also: nearly all actives have a fitted effect of over 50% in size. Also: potency is read from the fitted curve at half-maximal effect. The method, boiled down:
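Luminescent readout of luciferin produced by CYP3A4 (20 nM) dealkylation of Luciferin-PPXE, 25 uM (its KM). NADPH-driven reaction ran 60 min at RT after 10 min compound preincubation; data scaled to 57 uM ketoconazole as 100% inhibition.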

The target in assay [16] is Cytochrome P450 2D6 (Homo sapiens) (UniProt P10635). Briefly: qHTS Assay for Inhibitors and Substrates of Cytochrome P450 2D6 (AID 891). Also: nearly all actives have a fitted effect of over 60% in size. Also: potency is read from the fitted curve at half-maximal effect. A digest of the protocol:
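Luminescent read-out of luciferin formed by 5 nM human CYP2D6 demethylating 30 uM Luciferin-ME EGE (Km level) over 60 min at room temperature after NADPH regeneration addition. Data normalized to full inhibition by 1.43 uM quinidine.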

The target of assay [17] is Cytochrome P450 2C19 (Homo sapiens) (UniProt P33261). In words: qHTS Assay for Inhibitors and Substrates of Cytochrome P450 2C19 (AID 899). Also: nearly all actives have a fitted effect of over 60% in size. Also: potency is read from the fitted curve at half-maximal effect. A digest of the protocol:
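Human CYP2C19 (5nM) with Luciferin-H EGE at 10uM (its KM) in 50mM KPO4 was preincubated with compound for 10 min at 37C. NADPH regeneration started a 60 min 37C reaction. Luciferin was read by luminescence, normalized to 57uM ketoconazole.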

Assay [18] concerns DFO2036. In words: qHTS profiling for inhibitors of Plasmodium falciparum proliferation (AID 504749). Also: nearly all actives have a fitted effect of over 60% in size. Also: potency is read from the fitted curve at half-maximal effect. As to conditions: P. falciparum in erythrocytes, SYBR Green DNA, 72 h; series mostly up to 12.8 µM. A digest of the protocol: as §1
The subject of assay [19] is P94_40. The description is as above. As to conditions: P. falciparum in erythrocytes, SYBR Green DNA, 72 h; series mostly up to 12.8 µM. A digest of the protocol:
as §1

Assay [20] concerns the target Cytochrome P450 3A4 (Homo sapiens) (UniProt P08684). Briefly: qHTS Assay for Activators of Cytochrome P450 3A4 (AID 885). Also: nearly all actives have a fitted effect of over 65% in size. The method, boiled down:
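Activators are scored by enhanced luminescence from CYP3A4 conversion of luciferin-PPXE (25uM, equal to KM) to luciferin, after 60 min at RT with an NADPH-regenerating system.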

ATP-dependent 6-phosphofructokinase (Trypanosoma brucei brucei), sequence (O15648 whole entry, looked up): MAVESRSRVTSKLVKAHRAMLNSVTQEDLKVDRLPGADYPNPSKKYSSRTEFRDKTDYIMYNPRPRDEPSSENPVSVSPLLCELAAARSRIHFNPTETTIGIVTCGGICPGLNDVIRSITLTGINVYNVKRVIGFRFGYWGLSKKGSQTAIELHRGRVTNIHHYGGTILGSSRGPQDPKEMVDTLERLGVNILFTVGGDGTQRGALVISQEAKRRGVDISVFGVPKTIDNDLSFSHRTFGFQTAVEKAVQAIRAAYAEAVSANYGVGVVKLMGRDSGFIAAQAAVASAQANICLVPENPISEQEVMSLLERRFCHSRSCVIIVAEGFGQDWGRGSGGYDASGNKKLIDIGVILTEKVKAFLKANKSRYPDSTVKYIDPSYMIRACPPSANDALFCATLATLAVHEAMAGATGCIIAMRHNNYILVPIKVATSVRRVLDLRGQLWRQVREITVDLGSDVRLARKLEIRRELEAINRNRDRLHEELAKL
Cytochrome P450 2C19 (Homo sapiens), sequence (P33261 whole entry, looked up): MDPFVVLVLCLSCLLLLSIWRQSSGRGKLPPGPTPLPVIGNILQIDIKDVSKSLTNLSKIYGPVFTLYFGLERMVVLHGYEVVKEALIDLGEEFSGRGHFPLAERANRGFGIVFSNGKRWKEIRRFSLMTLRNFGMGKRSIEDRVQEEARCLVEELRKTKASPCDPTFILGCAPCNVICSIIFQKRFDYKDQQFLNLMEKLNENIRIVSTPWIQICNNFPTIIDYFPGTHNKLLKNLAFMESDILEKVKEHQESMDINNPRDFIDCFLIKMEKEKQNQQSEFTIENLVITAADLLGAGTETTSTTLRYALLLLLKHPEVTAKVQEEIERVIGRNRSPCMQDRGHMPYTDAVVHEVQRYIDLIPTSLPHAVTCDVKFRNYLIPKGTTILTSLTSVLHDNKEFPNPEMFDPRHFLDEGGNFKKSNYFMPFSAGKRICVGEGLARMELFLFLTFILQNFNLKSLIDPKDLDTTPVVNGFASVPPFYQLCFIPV
Cytochrome P450 3A4 (Homo sapiens), sequence (P08684 whole entry, looked up): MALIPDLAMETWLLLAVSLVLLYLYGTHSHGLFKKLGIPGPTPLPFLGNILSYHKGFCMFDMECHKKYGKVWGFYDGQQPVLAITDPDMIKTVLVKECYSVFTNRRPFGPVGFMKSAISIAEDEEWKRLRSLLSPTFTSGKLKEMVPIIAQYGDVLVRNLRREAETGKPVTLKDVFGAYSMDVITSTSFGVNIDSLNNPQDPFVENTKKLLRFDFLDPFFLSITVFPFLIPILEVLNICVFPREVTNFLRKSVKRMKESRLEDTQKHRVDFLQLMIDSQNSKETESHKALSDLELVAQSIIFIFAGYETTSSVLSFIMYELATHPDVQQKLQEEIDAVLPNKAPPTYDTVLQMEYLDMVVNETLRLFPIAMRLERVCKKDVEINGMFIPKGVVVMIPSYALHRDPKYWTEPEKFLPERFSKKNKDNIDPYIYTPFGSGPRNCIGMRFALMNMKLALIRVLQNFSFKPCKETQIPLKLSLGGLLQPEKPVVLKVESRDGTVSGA
Cytochrome P450 2C9 (Homo sapiens), sequence (P11712 whole entry, looked up): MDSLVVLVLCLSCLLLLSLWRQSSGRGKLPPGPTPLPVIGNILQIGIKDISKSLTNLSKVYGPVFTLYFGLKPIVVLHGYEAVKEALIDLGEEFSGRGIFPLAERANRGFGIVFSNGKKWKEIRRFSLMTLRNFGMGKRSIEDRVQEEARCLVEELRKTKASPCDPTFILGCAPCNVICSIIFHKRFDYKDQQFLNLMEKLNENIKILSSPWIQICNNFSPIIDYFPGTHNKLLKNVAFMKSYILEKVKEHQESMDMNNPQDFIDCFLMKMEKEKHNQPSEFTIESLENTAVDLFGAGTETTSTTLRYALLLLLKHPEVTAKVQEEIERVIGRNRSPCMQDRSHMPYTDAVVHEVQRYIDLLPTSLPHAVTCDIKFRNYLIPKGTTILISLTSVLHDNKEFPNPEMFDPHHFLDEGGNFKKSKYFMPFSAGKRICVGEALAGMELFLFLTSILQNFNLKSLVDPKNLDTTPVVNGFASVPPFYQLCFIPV
Cytochrome P450 2D6 (Homo sapiens), sequence (P10635 whole entry, looked up): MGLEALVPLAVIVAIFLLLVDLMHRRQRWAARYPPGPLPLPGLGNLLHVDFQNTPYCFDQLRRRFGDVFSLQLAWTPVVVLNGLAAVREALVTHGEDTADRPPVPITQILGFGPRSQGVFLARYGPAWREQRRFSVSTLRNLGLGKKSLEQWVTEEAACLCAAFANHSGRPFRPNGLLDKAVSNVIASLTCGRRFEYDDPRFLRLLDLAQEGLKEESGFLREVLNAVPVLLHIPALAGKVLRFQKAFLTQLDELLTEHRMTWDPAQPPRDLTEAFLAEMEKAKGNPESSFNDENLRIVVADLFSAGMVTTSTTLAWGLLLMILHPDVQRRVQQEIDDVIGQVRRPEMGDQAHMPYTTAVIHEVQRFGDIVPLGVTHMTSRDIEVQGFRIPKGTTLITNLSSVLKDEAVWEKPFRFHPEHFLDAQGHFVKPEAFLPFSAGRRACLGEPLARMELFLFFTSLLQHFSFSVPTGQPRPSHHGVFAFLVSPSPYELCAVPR

With `Nc1ccn([C@@H]2CC[C@H](CO)O2)c(=O)n1`, the Potency result in [1] was “inactive”.
As to `CCC(=O)O[C@@]1(C(=O)SCF)[C@@H](C)C[C@H]2[C@@H]3C[C@@H](F)C4=CC(=O)C=C[C@@]4(C)[C@]3(F)[C@@H](O)C[C@]21C`, the call in [2] was inactive. The figures for the Potency in assay [3] and in [9] were 2.82 µM (active) and 3.22 µM (active), respectively. Further, the Potency result in assay [4], in assay [5], in assay [6], in assay [7] and in assay [8] was “inactive” each time.
Consider `C[C@@]12CC[C@H]3[C@@H](CCC4=CC(=O)CC[C@]43C)[C@H]1CC[C@H]2C(=O)CO`, for which the compound was classed as inactive in [2]. The Potency result in assay [3], in assay [4], in [5], in assay [10], in assay [6] and in assay [11] was “inactive” each time. In addition, the Potency entry in assay [7], in assay [8], in [12], in assay [13], in [14] and in assay [9] was “inactive” each time.
As for `NC(=O)c1ccc[n+]([C@@H]2O[C@H](COP(=O)([O-])OP(=O)(O)OC[C@H]3O[C@@H](n4cnc5c(N)ncnc54)[C@@H](O)[C@@H]3O)[C@@H](O)[C@@H]2O)c1`, the Potency entry in [1], in [15], in assay [16], in assay [17], in [3] and in assay [4] was “inactive” throughout. Besides, the Potency result in [5], in assay [10], in assay [6], in assay [11], in assay [7] and in assay [8] was “inactive” in each case. Also, the Potency result in [12], in assay [18], in assay [13], in assay [19] and in assay [9] was “inactive” throughout.
Consider `NC(=O)c1cc[n+](CC2=C(C(=O)[O-])N3C(=O)[C@@H](NC(=O)Cc4cccs4)[C@@H]3SC2)cc1`, for which the outcome in [2] was inactive. Moreover, the Potency entry in assay [4], in [5], in [10], in assay [6], in [11] and in assay [7] was “inactive” in each case. In addition, the Potency result in [8], in [12], in assay [18], in [13], in assay [19] and in [14] was “inactive” throughout. The Potency entry in assay [9] was “inactive”.
With `CC[C@@H]1OC(=O)[C@H](C)[C@H](O[C@@H]2C[C@](C)(OC)[C@H](O)[C@H](C)O2)[C@H](C)[C@H](O[C@@H]2O[C@@H](C)C[C@@H](N(C)C)[C@@H]2O)[C@](C)(O)C[C@H](C)C(=O)[C@H](C)[C@H](O)[C@]1(C)O`, the Potency entry in [20] is “inactive”.
Regarding `COCC(=O)Nc1c(I)c(C(=O)NC[C@@H](O)CO)c(I)c(C(=O)N(C)C[C@@H](O)CO)c1I`, the Potency result in assay [3], in assay [4], in assay [5], in assay [10], in assay [6] and in assay [11] was “inactive” each time. The Potency entry in [7], in assay [8], in assay [12], in assay [18], in [13] and in assay [19] was “inactive” throughout. Besides, the Potency entry in assay [14] and in assay [9] was “inactive” throughout.
As to `Clc1ccc([C@H](Cn2ccnc2)OCc2csc3c(Cl)cccc23)c(Cl)c1`, the Potency in [1] was 0.316 µM (active); in assay [15], 0.794 µM (active); in [16] it was 5.01 µM (active); in assay [17], 0.251 µM (active); in assay [3], 1.41 µM (active); in [7] it was 6.42 µM (active). Moreover, the Potency in assay [13] is 5.1 µM (active); in [19], 3.55 µM (active); in assay [14] it was 6.42 µM (active); in [9], 2.28 µM (active). In addition, the Potency result in assay [20] and in assay [6] was “inactive” throughout. Moreover, in [2], the call was inactive.
For `CCC[C@@H]1O[C@@H]2C[C@@H]3[C@H]4CCC5=CC(=O)C=C[C@@]5(C)[C@H]4[C@H](O)C[C@@]3(C)[C@@]2(C(=O)CO)O1`, the call in assay [2] was inactive. The Potency was 4.47 µM (active) in assay [3]; 15.1 µM (active) in [5]; 12 µM (active) in assay [7]; 10.7 µM (active) in assay [12]; 11.2 µM (active) in [19]; 7.57 µM (active) in [14]. Also, the Potency in [9] is 6.01 µM (active).
Take `CC(=O)C[C@H](c1ccc([N+](=O)[O-])cc1)c1c(O)c2ccccc2oc1=O`: the Potency in assay [1] was 0.631 µM (active). For the same compound, the compound was called inactive in [2]. The Potency entry in [3], in assay [4], in assay [5], in [10], in assay [6] and in assay [11] was “inactive” each time. Further, the Potency result in [8], in assay [12], in [18], in assay [13], in assay [19] and in assay [14] was “inactive” throughout. Moreover, in assay [9], the Potency result was “inactive”.
For `C[C@@H](C(=O)O)c1ccc(C(=O)c2ccccc2)s1`, the Potency in assay [17] was 3.98 µM (active). Besides, the Potency result in [3], in assay [4], in assay [5], in assay [10], in assay [11] and in assay [7] was “inactive” throughout. Moreover, the Potency result in assay [8], in assay [12], in assay [18], in [13], in [19] and in assay [14] was “inactive” each time. The Potency result in assay [9] is “inactive”.
For `CC[C@H]1NC(=O)c2cc(S(N)(=O)=O)c(Cl)cc2N1`, the result in assay [2] was inactive. Also, the Potency result in assay [3], in assay [4], in assay [10], in [6], in [11] and in assay [7] was “inactive” in each case. For the same compound, the Potency result in [8], in [12], in [18], in assay [13], in assay [19] and in assay [9] was “inactive” in each case.
Take `CCCCC[C@H](O)/C=C\[C@@H]1[C@H](O)CC(=O)[C@@H]1CCCCCCC(=O)O`: in assay [2], the compound was classed as inactive. Moreover, the Potency result in assay [4], in assay [5], in [10], in assay [6], in assay [11] and in assay [7] was “inactive” throughout. The Potency entry in assay [8], in assay [12], in assay [18], in assay [19] and in assay [14] was “inactive” each time.
